Among all 290,000 compounds or so, about 3,300 (1.1%) were called active. This is one part of a sample in which actives are shown more often than they occur. A number with no mark means an inactive call. Cut-off read from the data, not from the text of the source: active = binding response below about 67% or above about 130%; inconclusive = no clear call, values can overlap the other calls; inactive = in between.

In the assay the target is Mitogen-activated protein kinase kinase kinase 2 (Homo sapiens) (UniProt Q9Y2U5). Briefly: wildtype MEKK2 PB1-MEK5 interaction, increase or decrease – biochemical, multiplex bead flow cytometry, Alexa488-MEK5, primary screen (AID 1531). Conditions: Alexa488-MEK5 binding to MEKK2 WT, at 10 µM, actives lie on both sides.
For `C=C(C)COc1ccc(-c2ncncc2-c2ccc(OC)cc2)c(O)c1`, the binding response (% of control) is 100%. Consider `CCC(C)N1CC(=O)N2Cc3[nH]c4ccccc4c3C[C@H]2C1=O` (stereo partly specified), for which the binding response (% of control) was 109%. For the molecule `O=C(COc1ccc2ccc(=O)oc2c1)NCC(O)c1ccccc1` (stereo unspecified), the binding response (% of control) was 104%. For the molecule `CC(=O)Nc1ccc(NC(=O)COc2ccc(-c3ccccc3)cc2)cc1`, the binding response (% of control) is 97%. Turning to `CC1CCC2CCCCC2N1C(=O)c1cc([N+](=O)[O-])cc([N+](=O)[O-])c1` (stereo unspecified), the binding response (% of control) is 97%. In the case of `Cc1ccc(C23CC4CC(CC(C(=O)NCC(=O)O)(C4)C2)C3)cc1`, the binding response (% of control) is 105%.

As for `CN(C)S(=O)(=O)c1ccc2oc(SCC(=O)Nc3ccccc3F)nc2c1`, the binding response (% of control) is 99%. For `CC(=O)Oc1ccc(-c2nc3c(C)cccc3c(=O)o2)cc1`, the binding response (% of control) was 106%.

In the case of `CC(C)CNS(=O)(=O)c1ccc(C(=O)Nc2ccc3c(c2)OCO3)cc1`, the binding response (% of control) was 103%.

With `CCc1cccc(C)c1NS(=O)(=O)c1c(C)nc2sccn2c1=O`, the binding response (% of control) was 101%.

Turning to `CCOC(=O)c1c(NC(=O)c2ccc(S(=O)(=O)N(C)CC3CCCO3)cc2)sc2c1CC(C)(C)NC2(C)C` (stereo unspecified), the binding response (% of control) is 134% (active).

With `COC(=O)c1c(NC(=O)CCCC(=O)O)sc2c1CCCCC2`, the binding response (% of control) is 98%. As for `CCCC1=Nc2cc(C(=O)NCCN3CCCC3)ccc2Sc2ccccc21`, the binding response (% of control) is 142% (active). As to `COc1ccccc1NC(=S)N1CCN(c2ccc(F)cc2)CC1`, the binding response (% of control) was 16% [inhibitor] (active). To `CN(Cc1ccccc1)C(=O)COc1ccccc1` belongs 106%; to `COc1cccc(-c2cccc(NC(=O)C3CCN(C4CCC4)CC3)c2)c1`, 104%; to `COC(=O)c1cc(NC(=O)c2ccco2)ccc1N1CCOCC1`, 99%. `COc1ccc(Cl)cc1NC(=O)NCC1CCN(Cc2ccccc2F)CC1`: the binding response (% of control) is 118%. For `COc1ccc(Cn2c(-c3ccc(Cl)cc3)c[n+]3ccccc23)cc1`, the binding response (% of control) is 112%. Regarding `O=C(NCC1CCCCC1)c1cc(S(=O)(=O)N2CCCCC2)ccc1N1CCOCC1`, the binding response (% of control) was 4% [inhibitor] (active). With `Cc1ccccc1CN1C(=O)c2ccccc2Sc2ccc(C(=O)NCCCN3CCOCC3)cc21`, the binding response (% of control) is 110%. For `CCCCc1nnc(NC(=O)CSc2nc(C)cc(=O)[nH]2)s1`, the binding response (% of control) is 99%.

Turning to `NC(=O)c1oc2ccccc2c1NC(=O)CS(=O)(=O)c1ccccc1`, the binding response (% of control) was 106%. In the case of `CCC1CCCCN1CCCNC(=O)C1CCC(Cn2c(=O)[nH]c3ccccc3c2=O)CC1` (stereo unspecified) it was 110%; in that of `CCn1c(CC(=O)Nc2ccccc2)nnc1SCC(=O)N1CCOCC1`, 96%; in that of `CCOc1cc2ccccc2cc1C(=O)Nc1ccccn1`, 108%. Turning to `CSc1ccc(S(=O)(=O)N2CCC(C(=O)NCc3ccncc3)CC2)cc1`, the binding response (% of control) is 105%. In the case of `O=C(CNC(=O)OCc1ccccc1)NC1CCCCNC1=O` (stereo unspecified), the binding response (% of control) was 100%. For `CC1(C)CC[C@]2(C(=O)O)CC[C@]3(C)C(=CCC4[C@@]5(C)CC[C@H](O)C(C)(C)C5[C@H](O)C[C@]43C)[C@@H]2C1` (stereo partly specified), the binding response (% of control) was 100%. In the case of `COC(=O)c1ccc2c(C(C)(C)O)c(C(C)(C)O)[nH]c2c1`, the binding response (% of control) was 88%.

In the case of `COc1ccc(CCNC(=O)CCNS(=O)(=O)c2cc(Br)cnc2N)cc1OC`, the binding response (% of control) was 106%.

Consider `CCOc1ccccc1-c1cc(C(=O)N/N=C(\C)c2cccnc2)c2ccccc2n1`, for which the binding response (% of control) is 92%.

Consider `O=C(NCCCN1CCOCC1)c1cc(-c2ccc(Cl)cc2)on1`, for which the binding response (% of control) is 103%. To `Cc1cc2cc(CNC(=O)c3cccs3)ccc2[nH]1` belongs 55% [inhibitor] (active); to `CC(Oc1cccc(Cl)c1)C(=O)NC1CC(C)(C)NC(C)(C)C1` (stereo unspecified), 107%. For the molecule `Cc1c(NC(=O)CSc2cccc3cccnc23)c(=O)n(-c2ccccc2)n1C`, the binding response (% of control) was 99%. Turning to `CN(Cc1ccccc1)C(=O)C(=O)c1cn(CC(=O)N2CCCC2)c2ccccc12`, the binding response (% of control) was 106%. As to `CN(C)c1ccc(/C=C2\NC(=S)N(Cc3ccccc3)C2=O)cc1`, the binding response (% of control) was 72% [inhibitor] (active). `COc1ccc(CCOC(=O)CNC(=O)c2ccc(Cl)cc2Cl)cc1`: the binding response (% of control) is 86%.

Turning to `C=Cn1cc[n+](CC(=O)c2ccc(OC)c(OC)c2)c1`, the binding response (% of control) is 96%. To `COc1cccc2sc(N(CCCN(C)C)C(=O)C(c3ccccc3)c3ccccc3)nc12` belongs 178% (active); to `C#CCNC(=O)[C@H](Cc1ccc(C(=O)c2ccccc2)cc1)NC(=O)OC(C)(C)C`, 101%; to `CCOc1ccc(CNC(=O)C2CCCN(c3nnc(C)c4c(C)n(-c5ccccc5)nc34)C2)cc1` (stereo unspecified), 105%. `CCN(CC)CCCNC(=O)c1ccc2c(=O)n(Cc3ccc4c(c3)OCO4)c(=S)[nH]c2c1`: the binding response (% of control) is 144% (active). For the molecule `O=C(CSc1ccc(-c2ccccn2)nn1)Nc1ccccc1`, the binding response (% of control) was 110%.

As to `CC(=O)Nc1ccc(Nc2ncnc3c2nnn3Cc2ccccc2Cl)cc1`, the binding response (% of control) was 107%. Regarding `Cc1nc2ccccc2nc1N/N=C/c1ccc(O)cc1O`, the binding response (% of control) was 101%. Regarding `Cc1cccc(N(C(=O)c2csnn2)C(C(=O)NCc2ccccc2)c2ccncc2)c1` (stereo unspecified), the binding response (% of control) was 102%. Take `CCOC(=O)C1Nc2ccc(C(F)(F)F)cc2C2C=CCC12` (stereo unspecified): the binding response (% of control) is 98%.

Consider `CC(=O)N1c2ccc(S(=O)(=O)N3CCCC(C(=O)Nc4cccc(F)c4)C3)cc2CC1C` (stereo unspecified), for which the binding response (% of control) is 106%. With `COC(=O)c1ccccc1NC(=O)C1CCN(C(=O)N2CCOc3ccccc32)CC1`, the binding response (% of control) is 103%.

In the case of `Cc1c(CN2CCC(CO)(CCOc3ccccc3)CC2)[nH]c2ccc(Cl)cc12`, the binding response (% of control) was 227% (active). Consider `O=C(O)c1ccccc1C(=O)Nc1ccccc1[N+](=O)[O-]`, for which the binding response (% of control) was 0% (active).

Turning to `CCCCOC(=O)Cn1c(=N)n(CCN(CC)CC)c2ccccc21`, the binding response (% of control) was 106%. To `CCN1/C(=C/c2ccc3ccc(C)cc3[n+]2CC)Sc2ccccc21` belongs 74%; to `CCOC(=O)CCc1c(C)c(C#N)c2[nH]c3ccccc3n2c1=O`, 106%.

As for `C#CCOCCOCCOCCNc1nc(N2CCN(C(=O)[C@H](CCCCN)n3cc([C@@H](N)C(C)CC)nn3)CC2)nc(N2CCN(C(=O)[C@H](Cc3ccc(O)cc3)n3cc([C@@H](N)C(C)CC)nn3)CC2)n1` (stereo partly specified), the binding response (% of control) is 211% (active).

For `O=C1C(Cc2ccc(O)cc2)NC(=S)N1Cc1ccccc1` (stereo unspecified), the binding response (% of control) is 97%. Take `CN(C)Cc1c(O)ccc2c(=O)c(-c3ccccc3Cl)coc12`: the binding response (% of control) was 112%.

`FC(F)(F)c1cccc(N/N=C/c2ccccc2)c1`: the binding response (% of control) was 143% (active). Take `Cc1cc(C(=O)NCCCc2ccccc2)no1`: the binding response (% of control) was 99%.

(Values after PubChem BioAssay AID1531 (NMMLSC, 2009).)
